# Screens deposited in PubChem BioAssay by National Center for Advancing Translational Sciences (NCATS).
# Glioma ERSR ind – induces the endoplasmic reticulum stress response in human glioma cells | AID 602332 | 0.02% of 420,000 active | U87-MG GRP78 promoter luciferase reporter, 16 h | Potency, µM, for the others: at the highest dose activation, most hits filed as activators; active = well fitted activation curve with a large enough effect; also: potency is read from the fitted curve at half-maximal effect; series mostly up to about 76 µM; % of control where 0% means no effect; nearly all actives have a fitted effect of over 35% in size
#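 Stably transfected U87-MG human glioma cells carrying a GRP78-based luminescent sensor were seeded at 1000 cells/well, pin-dosed with compounds and incubated 16 h. Luciferase reagent was then added, and end-point luminescence was read after 10 min at room temperature.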
# TRHR PAM – TRH receptor (human) allosteric enhancement. AID 493056. P34981. 0.66% of 360,000 active. TRHR cells, fluo-8 calcium fluorescence, EC20 TRH enhancement. enhancement, % at 2 µM; in the data active = enhancement above about 30%; also: 0% is about no effect
#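 TRHR-expressing cells loaded with fluo-8 calcium dye were read kinetically (ex 480/em 530) during compound addition, then stimulated with an EC20 of TRH (10 nM final). Enhancement of the Gq-mediated intracellular calcium response was scored.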
# D1 ag – agonists of human D1 dopamine receptor; HEK293 T-REx D1 cells, calcium flux, agonist mode; activation, % at 2 µM; 1% of 360,000 active; also: 0% is about no effect
# Target sequence (P21728 whole entry, looked up): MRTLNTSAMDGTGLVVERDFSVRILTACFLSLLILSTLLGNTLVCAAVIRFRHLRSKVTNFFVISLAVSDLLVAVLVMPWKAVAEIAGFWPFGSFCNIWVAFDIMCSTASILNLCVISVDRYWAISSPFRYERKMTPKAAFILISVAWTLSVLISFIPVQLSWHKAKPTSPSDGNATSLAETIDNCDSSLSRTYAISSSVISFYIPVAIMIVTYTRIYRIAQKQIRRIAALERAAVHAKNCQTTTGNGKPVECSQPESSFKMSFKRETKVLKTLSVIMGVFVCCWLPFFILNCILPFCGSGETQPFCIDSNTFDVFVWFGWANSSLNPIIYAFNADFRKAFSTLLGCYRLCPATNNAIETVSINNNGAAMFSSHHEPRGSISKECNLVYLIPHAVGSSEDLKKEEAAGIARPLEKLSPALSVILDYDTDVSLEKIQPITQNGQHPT
#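 Tetracycline-induced HEK293 TREx D1 cells, force-coupled to calcium signalling, were dye-loaded with a no-wash calcium kit. Compound was pin-added after a 10 s baseline. Fluorescence was read kinetically at 1 cycle/s for 180 s, with calcium rises flagged as agonism.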
# TRHR agonist – agonists of human TRH receptor; TRHR cells, calcium flux fluo-8, FDSS agonist mode; activation, % at 2 µM; 0.18% of 360,000 active; also: 0% is about no effect
#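 Steps: seed TRHR cells overnight; add fluo-8 no-wash Ca dye, RT 30 min–1.5 h; record 10 s baseline; pin-transfer compounds; monitor fluorescence 1 cycle/s for the agonist window. Calcium increases flag candidate agonists.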
# D1 PAM – potentiators of human D1 dopamine receptor | P21728 | HEK293 TREx D1 cells, calcium flux, dopamine EC20 potentiation | potentiation, % at 10 µM | 0.036% of 360,000 active; in the data active = potentiation above about 30%; also: 0% is about no effect
# D1 antag – blocks dopamine activation of the human D1 receptor; HEK293 TREx D1 cells, calcium flux, dopamine EC80; hits give low values; activity change, negative = inhibition, % at 10 µM; 3.2% of 360,000 active; in the data active = activity change below about -30%; also: % is scaled to controls: 0 for no effect and ±100 for the full control effect
#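 Cells carrying a force-coupled, tetracycline-inducible human D1 receptor report calcium flux. Each well gets a 10 s baseline, compound with 180 s monitoring, then an EC80 dopamine stimulus with a second 180 s kinetic read.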
# Numbers without * were called inactive; . = no result given. Most compounds without a hit are left out; they make up all but 4% or so of the library. Rule as the data show it, unless noted: active = activation above about 30%; inactive = the rest.
SMILES,Glioma ERSR ind,TRHR PAM,D1 ag,TRHR agonist,D1 PAM,D1 antag
N#CC1=C(N)S[C@@H](C(=O)c2ccc(F)cc2)[C@@H]1c1cccs1,1%,3,3,1,-8,-43*
CCSc1nc(C(F)(F)F)cc(=O)n1-c1ccccc1,-3%,1,6,1,0,-23
CCCN(Cc1ccccc1)C(=S)Nc1ccc(F)cc1,-2%,-2,4,0,6,2
CCOC(=O)c1c(C)[nH]c(C(=O)OC)c1CCC(=O)OC,-11%,3,1,-1,-3,-36*
Cc1cc(NS(=O)(=O)c2cc(Cl)sc2Cl)no1,-1%,2,0,1,-1,2
Cc1nc2cccnc2n1C1CCN(S(=O)(=O)N(C)C)CC1,-2%,-4,2,0,0,-37*
COc1ccccc1-c1ccc(/C=C2\C=CC(=O)O2)o1,18%,4,292*,73*,5,-5
CCN(Cc1cccs1)C(=O)CN1C(=O)NC2(CCCc3ccccc32)C1=O (configuration not stated),-5%,9,3,0,-2,4
COCCCNC(=O)c1cc(=O)n(Cc2ccc(Cl)cc2)c2ccccc12,-5%,4,5,-1,0,-31*
CC(=O)c1ccc(N2CCN(S(=O)(=O)c3ccc4c5c3CC(=O)N5CC(C)S4)CC2)cc1 (configuration not stated),-4%,-6,7,0,-13,-57*
O=S(=O)(NNC(=S)NCC1CCCO1)c1cc(Cl)ccc1Cl (configuration not stated),-4%,-8,5,0,-2,-39*
Cc1ccccc1CNC(=O)c1ccc(Cl)c([N+](=O)[O-])c1,-7%,-1,12,0,-3,-61*
CSC1=C(C#N)C(c2ccccc2Cl)C2=C(N1)c1ccccc1C2=O (configuration not stated),2%,9,-1,0,-7,-42*
Cc1ccc2nc(SC(C(=O)Nc3ccc(F)cc3)c3ccccc3)[nH]c2c1 (configuration not stated),-9%,-4,2,0,-10,-10
CC1(c2ccccc2Cl)NC(=O)N(CC(=O)N2CCN(S(=O)(=O)c3ccccc3)CC2)C1=O (configuration not stated),-4%,-3,5,0,-4,43
CC(C)CCCC(C)NS(=O)(=O)Cc1ccccc1 (configuration not stated),0%,-5,28,-1,-8,-15
O=C(c1cc(F)ccc1F)C1CCCN(C(=O)CSc2ccccn2)C1 (configuration not stated),-3%,-3,0,-4,3,-40*
Cc1ccc(NC(=O)c2ccc3c(O)c(S(=O)(=O)c4ccccc4)c(=O)[nH]c3c2)cc1Cl,-5%,-4,1,-1,-5,0
CCSc1nnc(NC(=O)C2(C)Cc3ccccc3C(=O)O2)s1 (configuration not stated),-3%,-2,1,0,0,3
CCOC(CNC(=O)c1[nH]c(C(F)(F)F)nc1-c1ccccc1)OCC,-2%,.,.,.,.,.
Cc1cccc(C)c1NC(=O)C1=C(O)c2ccccc2N(C)S1(=O)=O,-4%,-2,3,0,6,-6
Oc1c(C=NCc2ccccc2)sc2ccccc12,-3%,-7,2,-1,-1,13
O=C1CC(c2ccco2)CC2=C1C1c3ccccc3C(=O)N1c1ccccc1N2 (configuration not stated),28µM*,3,1,1,-6,-24
O=C(CN1CCN(C(=O)c2ccccc2F)CC1)Nc1ccc(Br)cc1,-6%,-1,6,0,-22,-18
Cc1oc(-c2ccc(Cl)cc2)nc1CN1CCC(C(=O)NCCCN2CCN(c3cccc(Cl)c3)CC2)CC1,-2%,10,49*,0,-3,-45*
SMILES,Glioma ERSR ind,TRHR PAM,D1 ag,TRHR agonist,D1 PAM,D1 antag
O=C(O)c1ccc(NS(=O)(=O)c2ccc3c(c2)OCCCO3)cc1,-2%,-3,-1,0,-2,-3
COc1cc(/C=C2\SC(=S)N(NC(=O)c3ccc(O)cc3)C2=O)ccc1O,-2%,-1,124*,48*,-8,-11
CCn1c(-c2cc(-c3ccc(C)c(C)c3)nc3ccccc23)n[nH]c1=S,.,-6,2,-1,0,-2
CC(Oc1ccc([N+](=O)[O-])cc1)C(=O)NCCCN1CCOCC1 (configuration not stated),-5%,0,1,0,3,-4
COc1cccc(-n2nnc3c(=O)n(C/C=C/c4ccccc4)cnc32)c1,0%,10,0,1,-10,-41*
CCS(=O)(=O)N1CCC2(CC1)OC(=O)C(C)=C2C(=O)NCc1ccccc1C,-1%,-5,1,0,-1,-54*
CCc1nc2ccccc2n1CC(=O)N1CCN(Cc2ccccc2)CC1,-3%,-2,1,0,-3,8
COC(=O)c1ccc(NC(=S)N2CCN(Cc3cccc(C)c3)CC2)cc1,-4%,.,.,.,.,.
Cc1ccc(C)c(C(=O)COC(=O)CN2C(=O)C3C4CCC(C4)C3C2=O)c1 (configuration not stated),-1%,0,2,0,-10,-11
C=CCN1C(=O)C(Cc2ccc(OC)cc2)SC1=Nc1ccc(C(=O)O)cc1 (configuration not stated),-1%,10,0,-1,-4,19
CCn1cc(Cl)c(C(=O)Nc2cccc(C(F)(F)F)c2)n1,13%,5,1,-1,0,-36*
O=C(O)c1ccc(/C=N/NC(=O)c2cc3c(ccc4ccccc43)o2)cc1,4%,2,5,0,7,-7
CCCCNC(=O)Cn1nc(N2CCN(c3ccccc3OC)CC2)ccc1=O,2%,18,1,0,-1,-42*
Fc1ccc(CNC(=S)NCc2cccc(Cl)c2)cc1,-2%,0,-1,0,-4,-33*
Cn1c(O)c(/C=C2\C=Nc3ccccc32)sc1=Nc1ccc(C(=O)O)cc1,2%,0,2,0,-3,-5
CCCOc1ccc(N2C(=O)CC(NCc3cccs3)C2=O)cc1 (configuration not stated),-7%,6,-1,0,-3,-3
